Compounds with a hit are over-represented: about 7.5% of the library has one in this group of screens.
FLuc counter: qHTS profiling assay for firefly luciferase inhibitor/activator using purifed enzyme and Km concentrations of substrates (counterscreen for miR-21 project) | Luciferin 4-monooxygenase (Photinus pyralis), P08659 | purified FLuc, Km substrates, luminescence inhibition | Potency, µM (doses to about 57.5 µM), usual class: inhibitors | 360,000 tested, 6.9% active | AID 588342, 2011; also: nearly all actives have a fitted effect of over 55% in size
Target sequence (P08659 whole entry, looked up): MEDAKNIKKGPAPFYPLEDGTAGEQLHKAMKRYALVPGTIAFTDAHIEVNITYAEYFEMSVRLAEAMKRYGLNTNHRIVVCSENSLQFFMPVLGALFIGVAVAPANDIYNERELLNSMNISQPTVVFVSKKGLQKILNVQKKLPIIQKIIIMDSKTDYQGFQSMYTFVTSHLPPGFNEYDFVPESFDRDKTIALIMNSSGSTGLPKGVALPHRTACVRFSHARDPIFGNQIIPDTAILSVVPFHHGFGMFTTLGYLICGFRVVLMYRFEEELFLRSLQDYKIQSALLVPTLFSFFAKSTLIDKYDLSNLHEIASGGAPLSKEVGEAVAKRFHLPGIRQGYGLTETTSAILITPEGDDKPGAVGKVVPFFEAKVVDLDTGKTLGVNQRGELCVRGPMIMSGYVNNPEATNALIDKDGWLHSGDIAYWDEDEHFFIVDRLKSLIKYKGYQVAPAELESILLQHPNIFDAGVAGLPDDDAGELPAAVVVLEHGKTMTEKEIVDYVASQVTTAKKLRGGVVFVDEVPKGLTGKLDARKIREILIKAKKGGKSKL
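Biochemical qHTS of compounds, final roughly 60 µM downward over six points, against 10 nM purified firefly luciferase using Km concentrations of substrates (10 uM D-luciferin, 10 uM ATP) in Tris acetate pH 7.5 buffer; luminescence output.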
NPC1 prom act: qHTS Assay for NPC1 Promoter Activators; Huh7 NPC1 promoter luciferase reporter, 24 h; Potency, µM (highest dose often 9.22 µM), most hits filed as activators; 320,000 tested, 2.4% active; also: nearly all actives have a fitted effect of over 60% in size
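Quantitative HTS used a cell-based reporter: Huh7 cells stably bearing the NPC1 promoter upstream of luciferase were treated with compounds for 24 h, and promoter activation was read as luminescence.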
ELG1 genotox: qHTS screen for small molecules that induce genotoxicity in human embryonic kidney (HEK293T) cells expressing luciferase-tagged ELG1. Potency, µM (doses to about 46 µM), usual class: activators. 330,000 tested, 1.3% active. HEK293T ELG1-luciferase reporter, luminescence, 16 h; also: nearly all actives have a fitted effect of over 60% in size
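Luminescence read-out: rising ELG1-luciferase signal, reflecting elevated ELG1 protein under genetic stress, flags genotoxic compounds. Cells were treated for 16 hr at 37 °C before ONE-Glo detection.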
Rab9 prom act: qHTS Assay for Rab9 Promoter Activators | Huh7 Rab9 promoter-luciferase reporter, luminescence, 24 h | Potency, µM (titrated, usually from 9.22 µM), most hits filed as activators | 320,000 tested, 2.8% active | AID 485297, 2010; also: nearly all actives have a fitted effect of over 60% in size
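Luciferase signal after 10 min detection reagent at ambient indicates Rab9 promoter upregulation; stably transfected Huh7 cells were treated 24 h with compound in DMSO at 37 °C, 5% CO2.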
SMN2 splice enh: qHTS Assay for Enhancers of SMN2 Splice Variant Expression | HEK293 SMN2-luciferase splicing reporter, luminescence, 30-36 h | Potency, µM (titrated, usually from 46.1 µM), actives largely listed as activators | 210,000 tested, 2.8% active | AID 1458, 2008; also: nearly all actives have a fitted effect of over 55% in size
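HEK293 cells carry an SMN2 minigene-luciferase reporter in which exon 7 inclusion puts luciferase in frame. Cells were seeded at 2000 cells/well, attached for 10-12 hours, then exposed to compounds for 30-36 hours at 37C before ONE-Glo luminescence.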
A number is an active result; . = inactive; ? = inconclusive; / = no result shown; [ ] = dose if it differs, or a comment. Calls follow the shape of the dose curve; as a rule, active = well fitted curve in the direction sought with a large enough effect; inconclusive = small, poorly fitted or top-dose-only effect, or another doubt; inactive = no such curve, though single readings can be large; an effect the other way counts as inactive or inconclusive.

SMILES	FLuc counter	NPC1 prom act	ELG1 genotox	Rab9 prom act	SMN2 splice enh
CN1C(=O)/C(=C\c2ccc(N3CCCCC3)o2)C(=O)NC1=S	8.5µM	2.5µM	5.8µM	1.6µM	7.1µM
COC(=O)[C@@H]1C[C@H]1[C@@H](NP(=O)(c1ccccc1)c1ccccc1)c1ccccc1	.	.	18.4µM	.	10µM
O=C(CN1CCCCC1)c1ccccc1F	.	.	.	.	.
COc1ccc(C(=O)Nc2sc3c(c2C(=O)O)CC(C)(C)OC3)cc1	17µM	.	.	.	.
CCC(COC(=O)NC)NC(=O)Oc1cccc(C)c1 (stereo not drawn)	.	.	.	.	.
CCCN1[C@@H]2C[C@@H](O)CC[C@@H]2C[C@H]1C(=O)OC	/	/	/	/	.
C/C=C/C/C=C/CCC(=O)[C@H]1O[C@H]1C(N)=O	/	/	/	/	.
NC(=O)CNC(=O)[C@H](Cc1ccccc1)NC(=O)[C@H](CCCN=C(N)N)NC(=O)[C@@H](N)Cc1ccc(O)cc1	/	/	/	/	.
O=c1c2ccccc2nc(/C=C/c2ccccc2)n1-c1ccc(O)cc1	.	.	.	.	/
O=C1NC(=O)C(=Cc2ccc(-c3ccc(F)cc3O)o2)C(=O)N1	13µM	.	.	.	/
O=C(Nc1nc2ccccc2s1)c1cccn(Cc2ccccc2)c1=O	0.76µM	/	/	/	/
Cc1ccc(-n2sc3ccccc3c2=O)cc1	4.8µM	?	?	?	?
O=C1NC(=O)C(=Cc2ccc(-c3ccccc3[N+](=O)[O-])o2)C(=O)N1	?	.	.	.	/
NC1(P(=O)(O)O)CCCCC1	/	/	/	/	.[9.22 µM]
Cc1ccc(C(=O)n2c(N)nc3ccccc32)cc1	0.19µM	?	0.21µM	0.1µM	0.4µM
CC1=NN(c2ccccc2)C(=O)C1/C=C1\C(=O)NC(=O)N(c2ccc(C)c(C)c2)C1=O (stereo not drawn)	15µM	.	.	.	.
Cc1ccc(/C=C2\C(=O)NC(=S)N(c3cccc(F)c3)C2=O)o1	17µM	.	.	.	/
Cc1ccccc1Cn1cccc(C(=O)Nc2nc3ccccc3s2)c1=O	0.43µM	/	/	/	/
Cc1ccc(OCCOc2cccc(C=C3C(=O)NC(=O)NC3=O)c2)c(C)c1	7.6µM	0.089µM	?	0.13µM	/
COC[C@H]([C@@H](O)[C@@H](O)C(=O)NCC[C@@H](C)c1nc(/C=C/C[C@H]2OC3(C[C@H](O)[C@H]2C)OC([C@@H](C[C@@H](O)[C@@H](C)[C@@H](O)[C@@H](C)/C=C(C)/C(C)=C/C=C/C(C)=C\C#N)OC)[C@@H](OP(=O)(O)O)C3(C)C)co1)N(C)C (stereo partly drawn)	/	/	/	/	.
COc1cc(C(C)=O)ccc1OCc1cc(C(=O)N(C)CCC2CCCCO2)no1 (stereo not drawn)	6.7µM	2.2µM	?	1.6µM	/
CC1(C)[C@@H]2CC[C@]1(C)CN(CCC[N+](C)(C)C)C2	/	/	/	/	.[9.22 µM]
O=C(c1cc(-c2cccc(Cl)c2)on1)N1CCOCC1	13µM	2.8µM	23µM	3.2µM	/
O=C1/C(=C/c2ccc(F)cc2)Oc2cc(OC(=O)N3CCOCC3)ccc21	5.4µM	.	.	.	/
COc1ccc(OC(=O)Nc2ccccc2)cc1	?	.	?	.	?
SMILES	FLuc counter	NPC1 prom act	ELG1 genotox	Rab9 prom act	SMN2 splice enh
CCC(=Nc1cc(OC)ccc1OC)c1c(O)[nH]c(=O)[nH]c1=O	.	.	.	.	.
C=CC1CC=CCC1 (stereo not drawn)	/	/	/	/	.
Cc1ccc(NC(=O)N(Cc2ccc3c(c2)OCO3)C2CCN(Cc3ccccc3)CC2)cc1C	.	/	/	/	/
CC1=NN(c2ccccc2)C(=O)C1/C=C1/C(=O)NC(=O)N(c2cccc(C)c2)C1=O (stereo not drawn)	13µM	.	.	.	.
CC1=NN(c2ccccc2)C(=O)C1/C=C1/C(=O)NC(=O)N(c2cc(C)cc(C)c2)C1=O (stereo not drawn)	17µM	.	.	.	.
COc1ccccc1-n1c(-c2ccc(C)cc2)nc2ccccc2c1=O	13.5µM	.	.	.	/
CCCC[N+]12CCC(CC1)C(C(O)(c1ccccc1)c1ccccc1)C2 (stereo not drawn)	.	.	.	.	/
NC1CC1c1ccccc1 (stereo not drawn)	/	.	/	.	.
